# Results: the supplement of paper PMC10981050
# Values joined by “and” are separate entries in the source; they are usually repeats but may differ in a detail not shown here. Identical values can stand only once. Counter-ions that a name gives are not always drawn.
# What was measured:
# Assay in all cases: cell viability relative to vehicle control; higher = less cytotoxic
# Conditions in all cases: 10 µM
# K562 = test system: K562
# Outline: (§1)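 Screening covered the Selleck bioactive, kinase and epigenetic probe libraries, less identity-inconsistent compounds, on CRISPR-edited mutant clones and isogenic wild-type clones of four leukaemia lines. Cells, at 2000 per well in 50 µL medium, received a single 10 µM acoustically dispensed dose. After 48 h the supernatant was removed and CellTiter-Glo luminescence was read. Viability was analysed in Genedata Screener as percent of the on-plate vehicle control.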
# MARIMO = test system: MARIMO
# Outline: as §1
# MOLM14 = test system: MOLM14
# Outline: as §1
# OCI-AML2 = test system: OCI-AML2
# Outline: as §1
SMILES,cell viability (K562; SRSF2 genotype: SRSF2 P95H/wt),cell viability (K562; SRSF2 genotype: SRSF2 wt/wt) [%],cell viability (MARIMO; SRSF2 genotype: SRSF2 P95H/wt) [%],cell viability (MARIMO; SRSF2 genotype: SRSF2 wt/wt) [%],cell viability (MOLM14; SRSF2 genotype: SRSF2 P95H/wt) [%],cell viability (MOLM14; SRSF2 genotype: SRSF2 wt/wt) [%],cell viability (OCI-AML2; SRSF2 genotype: P95H/wt) [%],cell viability (OCI-AML2; SRSF2 genotype: wt/wt) [%]
CC1(C)CCC2(C(=O)O)CCC3=C(CCC4C3(C)CCC3C4(C)CC(O)C(O)C3(C)C(=O)O)C2C1 (centres undefined) [Polygalic acid],86.1% and 86.3%,82,89.8,92,87.7,87.9,83.1,95.3
C=C1CCN([C@H](C)[C@](O)(Cn2cncn2)c2ccc(F)cc2F)CC1 [Efinaconazole],86.9% and 94%,96.9,76.3,88.3,85.8,95.8,82.2,83.5
COc1cc2nc(N(C)CCCNC(=O)C3CCCO3)nc(N)c2cc1OC (centres undefined) [Alfuzosin hydrochloride (Uroxatral)],97% and 98.6%,95.3,91.3,98.1,96.7,97.5,90.7,103
CC(C)N(CCC(=O)c1ccc2ccccc2c1)Cc1ccccc1,12.2% and 12.8%,13.9,0.57,0.67,0.58,0.45,0.38,0.4
COc1ccc(CCCOC(Cn2ccnc2)c2ccc(OC)cc2)cc1 (centres undefined),16.1% and 28.8%,28.9,13.8,14.8,19.7,4.26,14.6,18.9
CC(C)=CCC[C@](C)(O[C@@H]1O[C@H](CO)[C@@H](O)[C@H](O)[C@H]1O)[C@H]1CC[C@]2(C)[C@@H]1[C@H](O)C[C@@H]1[C@@]3(C)CC[C@H](O)C(C)(C)[C@@H]3CC[C@]12C [Ginsenoside CK],82.7% and 78.2%,77,92.6,104,77.2,95,65.3,76.4
COc1c(C)c2c(c(O)c1C/C=C(\C)CCC(=O)OCCN1CCOCC1)C(=O)OC2 [Mycophenolate mofetil (CellCept)],50.6% and 48.7%,45.1,45.4,43.6,9.99,2.92,13.5,12.2
Cc1cn([C@H]2C[C@H](N=[N+]=[N-])[C@@H](CO)O2)c(=O)[nH]c1=O [Zidovudine (Retrovir)],96.5% and 101%,101,102,113,95.5,105,101,105
"Cc1ccc2c(c1)C(=O)C1(O)CCN(c3ccccc3)C1=N2 (single isomer, unassigned; (-)) [(-)-Blebbistatin]",93.5% and 92.5%,94,88.4,98.6,61.3,60.7,80.5,90.4
CC(=C(CCOC(=O)C(C)C)SSC(CCOC(=O)C(C)C)=C(C)N(C=O)Cc1cnc(C)nc1N)N(C=O)Cc1cnc(C)nc1N (stereo in doubt) [Sulbutiamine],99% and 93.5%,93.6,84.7,95.4,84.2,90.8,84.7,93.6
CCCCCCCCCCCCCc1cccc(O)c1C(=O)O [Ginkgolic Acid (C130)],108% and 100%,108,103,107,104,110,102,103
CC(C)[C@H](O)C(=O)N[C@@H](C)C(=O)N[C@@H]1C(=O)N(C)CCc2ccccc21,106% and 107%,106,96,107,109,105,101,111
COc1cc(Nc2ncc3c(n2)-c2ccc(Cl)cc2C(c2c(F)cccc2OC)=NC3)ccc1C(=O)O [MLN8237 (Alisertib)],46.2% and 63.8%,60,87.3,108,30.6,17.7,43.5,44.5
NC(=O)N1c2ccccc2C=Cc2ccccc21 [Carbamazepine (Carbatrol)],95.3% and 86.7%,90.3,81.3,97.6,88.3,87.9,92,104
CC(C)(C)C(=O)N1N=CC[C@H]1c1ccccc1,101% and 98.4%,104,107,108,95.5,103,97.2,103
Cc1cn([C@H]2O[C@@H](CO)[C@H](O)[C@H]2F)c(=O)[nH]c1=O [Clevudine (Levovir)],91.2% and 95.1%,99.5,91.2,92.2,101,97.9,99.6,88.1
CC(C)C(NC(=O)c1ccc2ccccc2n1)C(=O)NC(CC(=O)O)C(=O)COc1c(F)cccc1F (centres undefined),104% and 106%,97.3,100,110,104,99.8,100,101
CC[C@H](Nc1ncnc2[nH]cnc12)c1oc2ccccc2c(=O)c1-c1cccc(F)c1 [Tenalisib (RP6530)],101% and 96%,98.2,95.2,100,82.4,84.4,84.8,87.5
C[C@H](CSC(=O)c1ccccc1)C(=O)N1C[C@@H](Sc2ccccc2)C[C@H]1C(=O)O [Zofenopril calcium],106% and 100%,106,104,96.9,98.3,108,116,121
CCc1nc(N)nc(N)c1-c1ccc(Cl)cc1 [Pyrimethamine],73.7% and 96.8%,36.4,95.2,99.7,102,92.3,107,102
COc1cc(C=CC=O)ccc1O [Ferulaldehyde],102% and 97.5%,98.5,97,103,89.6,97.7,95.6,111
Nc1nc(N)c2nc(-c3cccc(O)c3)cnc2n1,80.3% and 89.9%,83.4,63.7,59.2,57.2,57.8,48.7,53.1

SMILES,cell viability (K562; SRSF2 genotype: SRSF2 P95H/wt),cell viability (K562; SRSF2 genotype: SRSF2 wt/wt) [%],cell viability (MARIMO; SRSF2 genotype: SRSF2 P95H/wt) [%],cell viability (MARIMO; SRSF2 genotype: SRSF2 wt/wt) [%],cell viability (MOLM14; SRSF2 genotype: SRSF2 P95H/wt) [%],cell viability (MOLM14; SRSF2 genotype: SRSF2 wt/wt) [%],cell viability (OCI-AML2; SRSF2 genotype: P95H/wt) [%],cell viability (OCI-AML2; SRSF2 genotype: wt/wt) [%]
Fc1ccc(-c2c3cccc(C(F)(F)F)c3nn2Cc2ccc(F)cc2Cl)cc1,95.4% and 91.2%,90.1,97.2,114,94.2,98,114,120
Cc1cc(O)c(-c2ccc([C@@H](C)CN)cc2)c2c1[nH]c(=O)c1sccc12 [OTS514 hydrochloride],19.6% and 29.6%,21.7,3.37,1.35,0.27,0.16,0.39,8.87
COc1ccnc(C[S+]([O-])c2nc3cc(OC(F)F)ccc3[nH]2)c1OC (centres undefined) [Pantoprazole (Protonix)],103% and 104%,102,109,103,115,112,113,96.5
COc1ccc(-c2cc(=O)c3c(OC)c(OC)c(OC)c(OC)c3o2)cc1OC [Nobiletin (Hexamethoxyflavone)],94.6% and 90.6%,92.6,79.1,82.1,83.3,81.3,74.5,81.5
Nc1ncn([C@@H]2O[C@H](CO)[C@@H](O)[C@H]2O)c(=O)n1 [Azacitidine (Vidaza)],47.4% and 45.7%,52.2,45.5,52.8,45.7,40.3,35.8,34.3
C[C@H]1Oc2cc(cnc2N)-c2c(nn(C)c2C#N)CN(C)C(=O)c2ccc(F)cc21,102% and 95.5%,99.1,91.1,91,119,106,94.9,104
COc1c(O)cc2c(c1O)[C@@H]1O[C@H](CO)[C@@H](O)[C@H](O)[C@H]1OC2=O [Bergenin (Cuscutin)],100% and 84%,86.1,89.2,99,85.6,91.9,91,94.1
O=C(O)c1cn(-c2ccc(F)cc2)c2cc(N3CCNCC3)c(F)cc2c1=O [Sarafloxacin HCl],99.7% and 102%,90.9,97.8,102,103,99.5,102,102
C#C[C@]1(O)CC[C@H]2[C@@H]3CCc4cc(OC)ccc4[C@H]3CC[C@@]21C [Mestranol],79% and 93.7%,96.3,78.5,76,90.7,99.9,74.9,82
CCOC(=O)[C@H](CCc1ccccc1)N[C@H]1CCc2ccccc2N(CC(=O)O)C1=O [Benazepril hydrochloride],109% and 106%,108,101,111,95.9,98.9,93.3,102
COc1cc(C(=O)OCCCCNC(=N)N)cc(OC)c1O [Leonurine Hydrochloride],95.9% and 95.7%,101,98.8,95.4,98,102,101,98.6
CCN(CC)CCN(Cc1ccc(-c2ccc(C(F)(F)F)cc2)cc1)C(=O)Cn1c(SCc2ccc(F)cc2)nc(=O)c2c1CCC2,0.31% and 0.26%,0.26,0.34,0.46,0.23,0.24,0.22,0.29
O=C(/C=C/c1ccc(O)c(O)c1)c1ccc(O)cc1O [Butein],62% and 61%,76.8,52.6,64.7,52.4,47.8,84.1,77.8
COc1cc(-c2cn(C)c(=O)c3cnccc23)cc(OC)c1CN(C)C,104% and 95.7%,105,99.4,87.2,103,95.9,98.6,113
COc1cc(C=O)cc(OC)c1O [Syringaldehyde],110% and 99.8%,96,102,112,99.2,105,94.8,114
CC(C)CCCC(C)C1CCC2C3=CC=C4CC(O)CCC4(C)C3CCC21C (centres undefined) [7-Dehydrocholesterol],88.5% and 88.6%,96.5,87.6,87,86.6,93.9,94.2,94.7
CC(C)[C@H]1C(=O)N[C@@H](CCCNC(=N)N)C(=O)NCC(=O)N[C@@H](CC(=O)O)C(=O)N[C@H](Cc2ccccc2)C(=O)N1C [Cilengitide trifluoroacetate],98.5% and 105%,101,102,99.1,103,99.5,104,109
CCN[C@H]1CN(CCCOC)S(=O)(=O)c2sc(S(N)(=O)=O)cc21 [Brinzolamide],87.4% and 79.5%,85.7,83.7,88.2,83.2,86.5,84.2,90.2
CO[C@]1(CC[C@@H](C)CO[C@@H]2O[C@H](CO)[C@@H](O)[C@H](O)[C@H]2O)O[C@H]2C[C@H]3[C@@H]4CC=C5C[C@@H](O[C@@H]6O[C@H](CO)[C@@H](O[C@@H]7O[C@@H](C)[C@H](O)[C@@H](O)[C@H]7O)[C@H](O)[C@H]6O[C@@H]6O[C@@H](C)[C@H](O)[C@@H](O)[C@H]6O)CC[C@]5(C)[C@H]4CC[C@]3(C)[C@H]2[C@@H]1C [Methylprotodioscin],0.68% and 0.5%,1.3,0.54,0.79,0.52,0.56,0.5,0.54
Cc1cccc(CN2CCN(C(c3ccccc3)c3ccc(Cl)cc3)CC2)c1 (centres undefined) [Meclizine dihydrochloride],87.7% and 94.2%,91.5,92.2,105,86.2,91.2,86.4,83.2
Cc1ccc2nc(CN(CCN(Cc3nc4ccc(C)cc4[nH]3)Cc3nc4ccc(C)cc4[nH]3)Cc3nc4ccc(C)cc4[nH]3)[nH]c2c1,1.04% and 0.84%,1.19,0.68,0.61,0.58,0.53,0.47,0.63
